Inconclusive results are not listed. The source made the active and inactive calls. Calls follow the shape of the dose curve; as a rule, active = well fitted curve in the direction sought with a large enough effect; inconclusive = small, poorly fitted or top-dose-only effect, or another doubt; inactive = no such curve, though single readings can be large; an effect the other way counts as inactive or inconclusive.
How the values were obtained:
CRL-7250 = normal cell line; assay: Cytotoxic Profiling of Annotated Libraries Using Quantitative High-Throughput Screening (AID 1296008); details: Five cell lines viability, CellTiter-Glo ATP luminescence, 48-72 h; max response: stronger effect = lower value; also: nearly all actives have a fitted effect of over 60% in size; as to max response: % is scaled to controls: 0 for no effect and ±100 for the full control effect
Method in brief: (§1)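 Cytotoxicity was measured as CellTiter-Glo ATP luminescence, read after 10 min at room temperature. Compound treatment of the cells lasted 48 or 72 hr at 37 degrees Celsius in a qHTS format.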

HEK293 = assay: as above; details: Five cell lines viability, CellTiter-Glo ATP luminescence, 48-72 h; max response: stronger effect = lower value
Method in brief: as §1

HaCat = assay: as above; details: Five cell lines viability, CellTiter-Glo ATP luminescence, 48-72 h; max response: stronger effect = lower value
Method in brief: as §1

KB-3-1 = assay: as above; details: Five cell lines viability, CellTiter-Glo ATP luminescence, 48-72 h; max response: stronger effect = lower value
Method in brief: as §1

NIH3T3 [1] = assay: as above; details: Five cell lines viability, CellTiter-Glo ATP luminescence, 48-72 h; max response: stronger effect = lower value
Method in brief: as §1

HEK293T [2] = assay: qHTS assay to identify novel small-molecules to repurpose for Merkel cell carcinoma treatment (AID 1296009); details: MCC and control cell lines, CellTiter-Glo viability, 72 h; at 44.8 µM (top of the series) unless noted; also: nearly all actives have a fitted effect of over 60% in size
Method in brief: (§2)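 After compound transfer in DMSO, plates were kept 72 hr at 37 degree celsius. Luminescent ATP signal from CellTiter-Glo served as viability measure, normalized against DMSO and no-cell controls.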

C33A = assay: Primary qHTS to identify gynecologic anti-cancer compounds using libraries of approved drugs and bioactive compounds (AID 1345084); details: Gynecologic cancer cell panel viability, ATPlite luminescence, 48 h; series mostly up to 57.5 µM; also: % is scaled to controls: 0 for no effect and ±100 for the full control effect; nearly all actives have a fitted effect of over 55% in size
Method in brief: (§3)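 In this quantitative HTS, cell killing is estimated from loss of ATP-dependent luciferase light. Cells see five compound concentrations over a 48 h exposure.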

CAOV3 = assay: as above; details: Gynecologic cancer cell panel viability, ATPlite luminescence, 48 h; series mostly up to 57.5 µM
Method in brief: as §3

CASKI = assay: as above; details: Gynecologic cancer cell panel viability, ATPlite luminescence, 48 h; series mostly up to 57.5 µM
Method in brief: as §3

Es-2 = assay: as above; details: Gynecologic cancer cell panel viability, ATPlite luminescence, 48 h; series mostly up to 57.5 µM
Method in brief: as §3

HeLa = assay: as above; details: Gynecologic cancer cell panel viability, ATPlite luminescence, 48 h; series mostly up to 57.5 µM
Method in brief: as §3

Hek293T [3] = assay: as above; details: Gynecologic cancer cell panel viability, ATPlite luminescence, 48 h, control line for the selectivity index; series mostly up to 57.5 µM
Method in brief: as §3

JEG-3 = assay: as above; details: Gynecologic cancer cell panel viability, ATPlite luminescence, 48 h; series mostly up to 57.5 µM
Method in brief: as §3

NIH3T3 [4] = assay: qHTS assay to identify novel small-molecules to repurpose for Merkel cell carcinoma treatment (AID 1296009); details: MCC and control cell lines, CellTiter-Glo viability, 72 h; at 44.8 µM (top of the series) unless noted; also: nearly all actives have a fitted effect of over 60% in size
Method in brief: as §2

C/C(CO)=C1/CCC23COC(C2)C(O)(C(=O)O)CCC13 (configuration not stated)
inactive: max response (CRL-7250) 1.3% | outcome (HEK293) | max response (HaCat) 0.569% | max response (KB-3-1) 2.82% | max response (NIH3T3 [1]) -0.495% | outcome (HEK293T [2]) | Potency (C33A) | Potency (CAOV3) | outcome (CASKI) | Potency (Es-2) | Potency (HeLa) | Potency (Hek293T [3]) | Potency (JEG-3)

O=C(O)CC1(O)C(=O)Nc2ccccc21 (configuration not stated)
inactive: outcome (CRL-7250) | outcome (HEK293) | max response (HaCat) -2.76% | max response (KB-3-1) 6.03% | max response (NIH3T3 [1]) 3.37% | outcome (HEK293T [2]) inactive [at 92 µM] | Potency (C33A) | Potency (CAOV3) | outcome (CASKI) | Potency (Es-2) | Potency (Hek293T [3]) | Potency (JEG-3)

CC(C)C1CCC(CO)=CC1/C=C(\CO)C(=O)OCC1(O)CCC(C(C)C)C2C=C(C(=O)O)COC(=O)C21 (configuration not stated)
inactive: outcome (CRL-7250) | outcome (HEK293) | max response (HaCat) -2.47% | outcome (KB-3-1) | max response (NIH3T3 [1]) -0.853% | outcome (HEK293T [2]) inactive [at 17.4 µM] | Potency (C33A) | outcome (CASKI) | Potency (Es-2) | Potency (HeLa) | Potency (Hek293T [3]) | Potency (JEG-3)

C=C(C)[C@@H]1CC[C@]2(CO)CC[C@]3(C)[C@H](CC[C@@H]4[C@@]5(C)CC[C@H](O)C(C)(C)[C@@H]5CC[C@]43C)[C@@H]12
inactive: max response (CRL-7250) 1.98% | max response (HEK293) 3.79% | max response (HaCat) 2.42% | outcome (KB-3-1) | outcome (NIH3T3 [1]) | outcome (NIH3T3 [4]) inactive [at 17.4 µM] | Potency (C33A) | Potency (CAOV3) | outcome (CASKI) | Potency (Es-2) | Potency (HeLa) | Potency (Hek293T [3]) | Potency (JEG-3)

COc1ccc(-n2c(=O)[nH]c3cc(C(=O)NCc4ccc(Cl)cc4)sc3c2=O)nc1OC
inactive: max response (CRL-7250) 1.31% | max response (HEK293) 2.86% | max response (HaCat) -5.79% | max response (KB-3-1) 2.11% | outcome (NIH3T3 [1]) | outcome (NIH3T3 [4]) | Potency (C33A) | Potency (CAOV3) | outcome (CASKI) | Potency (Es-2) | Potency (HeLa) | Potency (Hek293T [3]) | Potency (JEG-3)

CC(=O)[C@@H]1C[C@H](C(C)(C)O[C@@H]2O[C@H](CO)[C@@H](O)[C@H](O)[C@H]2O)CC[C@@]2(CO)OC(=O)C[C@@H]12
inactive: max response (CRL-7250) -8.92% | max response (HEK293) 0.131% | max response (HaCat) 4.13% | max response (KB-3-1) 1.24% | outcome (NIH3T3 [1]) | outcome (NIH3T3 [4]) inactive [at 17.4 µM] | Potency (C33A) | Potency (CAOV3) | outcome (CASKI) | Potency (Es-2) | Potency (HeLa) | Potency (Hek293T [3]) | Potency (JEG-3)

C=C(C(=O)O)[C@H]1C[C@]2(C)C(=O)CC[C@]23O[C@H]1C[C@@H]3C
inactive: max response (CRL-7250) -1.57% | max response (HEK293) -7.61% | max response (HaCat) 1.8% | max response (KB-3-1) 4.05% | outcome (NIH3T3 [1]) | outcome (NIH3T3 [4]) | Potency (C33A) | Potency (CAOV3) | outcome (CASKI) | Potency (Es-2) | Potency (HeLa) | Potency (Hek293T [3]) | Potency (JEG-3)

CC(C)[C@@H](C(=O)O)N1Cc2c(cc(O)c3c2O[C@]2(C3)[C@H](C)CCC3C(C)(C)[C@H](O)[C@H](O)C[C@@]32C)C1=O (some centres not stated)
inactive: max response (CRL-7250) 2.63% | max response (HEK293) -15% | max response (HaCat) 2.56% | max response (KB-3-1) 3.13% | outcome (NIH3T3 [1]) | outcome (NIH3T3 [4]) inactive [at 17.4 µM] | Potency (C33A) | Potency (CAOV3) | outcome (CASKI) | Potency (Es-2) | Potency (HeLa) | Potency (Hek293T [3]) | Potency (JEG-3)

COc1ccc(CCC(=O)O)c(O[C@@H]2O[C@H](CO)[C@@H](O)[C@H](O)[C@H]2O)c1
inactive: outcome (CRL-7250) | max response (HEK293) -2.75% | max response (HaCat) 3.93% | max response (KB-3-1) -5.8% | outcome (NIH3T3 [1]) | outcome (NIH3T3 [4]) | Potency (C33A) | Potency (CAOV3) | outcome (CASKI) | Potency (Es-2) | Potency (HeLa) | Potency (Hek293T [3]) | Potency (JEG-3)

CC1OC(O[C@@H]2[C@@H](O)[C@H](OC(=O)[C@]34CCC(C)(C)C[C@H]3C3=CCC5[C@@]6(C)CC[C@H](O[C@@H]7O[C@H](C(=O)O)[C@@H](O)[C@H](O[C@@H]8OC[C@@H](O)[C@H](O)[C@H]8O)[C@H]7O[C@@H]7O[C@H](CO)[C@H](O)[C@H](O)[C@H]7O)[C@@](C)(C=O)C6CC[C@@]5(C)[C@]3(C)C[C@H]4O)O[C@H](C)[C@@H]2OC2OC(C)C(OC3OCC(O)C(O)C3O)C(O)C2O)C(O)C(O)C1O (some centres not stated)
inactive: max response (CRL-7250) 4.06% | max response (HEK293) -14.3% | max response (HaCat) -4.11% | max response (KB-3-1) -3.93% | outcome (NIH3T3 [1]) | outcome (NIH3T3 [4]) inactive [at 9.27 µM] | activity change, negative = cytotoxicity (C33A) 2.48% [at 6.55 µM] | activity change, negative = cytotoxicity (CAOV3) 7.91% [at 6.55 µM] | activity change, negative = cytotoxicity (CASKI) 19.4% [at 6.55 µM] | activity change, negative = cytotoxicity (Es-2) -0.176% [at 6.55 µM] | activity change, negative = cytotoxicity (HeLa) 18.4% [at 6.55 µM] | activity change, negative = cytotoxicity (Hek293T [3]) 1.68% [at 6.55 µM] | activity change, negative = cytotoxicity (JEG-3) 0.0438% [at 6.55 µM]

C[C@H]1/C=C/C=C/C=C/C=C/C=C/[C@@H](O)[C@H](C(=O)O)[C@H](O)C[C@H](O)CCC[C@H](O)C[C@H](O)C[C@H](O)[C@@H](C)C(=O)O[C@@H]1C
inactive: outcome (CRL-7250) | max response (HEK293) 1.51% | max response (HaCat) 2.29% | max response (KB-3-1) 7.54% | outcome (NIH3T3 [1]) | outcome (NIH3T3 [4]) inactive [at 17.4 µM] | Potency (C33A) | Potency (CAOV3) | outcome (CASKI) | Potency (Es-2) | Potency (HeLa) | Potency (Hek293T [3]) | Potency (JEG-3)

CC1=C(CCC(C)O[C@@H]2O[C@H](CO)[C@@H](O)[C@H](O)[C@H]2O)C(C)(C)CC(O)C1 (some centres not stated)
inactive: max response (CRL-7250) -1.39% | max response (HEK293) 1.2% | max response (HaCat) -0.421% | max response (KB-3-1) 1.93% | outcome (NIH3T3 [1]) | outcome (NIH3T3 [4]) | Potency (C33A) | Potency (CAOV3) | outcome (CASKI) | Potency (Es-2) | Potency (HeLa) | Potency (Hek293T [3]) | Potency (JEG-3)

C=C1C[C@H](O)[C@@H](O)[C@@]2(C)C1[C@@H](O)[C@H]1OC(=O)C3[C@@H](C)[C@@H](O)[C@H](O)C2[C@]31C (some centres not stated)
inactive: max response (CRL-7250) -9.79% | max response (HEK293) 3.52% | max response (HaCat) -3.92% | outcome (KB-3-1) | outcome (NIH3T3 [1]) | outcome (NIH3T3 [4]) | Potency (C33A) | Potency (CAOV3) | outcome (CASKI) | Potency (Es-2) | Potency (HeLa) | Potency (Hek293T [3]) | Potency (JEG-3)

Reference: PubChem BioAssay (NCATS)
